TRPM1 prom inh – inhibitors of MITF-dependent TRPM1 promoter reporter, primary screen, cell-based, SK-MEL-5, single point, luciferase. SK-MEL-5 TRPM1 promoter luciferase, 24 h. inhibition, % at 12.5 µM. 0.83% of 330,000 active. AID 488899, 2010;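 active = mean inhibition across replicates of 60% or more, whatever share of single replicates reaches that level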
LMP1 NFkB inh – EBV LMP1-driven NF-kappaB luciferase reporter inhibitors, primary screen, cell-based, luminescence, single point. LMP1-induced NF-kappaB luciferase reporter cells. AID 504558, 2011. 0.69% of 350,000 active. inhibition, % at 12.5 µM; in the data active = inhibition above about 41%
Shn3 3UTR inh – reduction of Shn3 3'UTR firefly luciferase signal, primary screen, Schnurri-3 inhibitor project, cell-based, Clone20 osteoblasts, set 2 | inhibition, % at 12.5 µM | Clone20 osteoblast Shn3 3'UTR firefly luciferase, 24 h | 0.52% of 360,000 active | AID 588674, 2011;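 active = mean inhibition of at least 75% with every replicate also reaching 75%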
Peg3 promoter – Peg3 promoter-driven luciferase inhibitors, primary screen, cell-based, HeLa, luciferase luminescence. HeLa PEG-Prom luciferase reporter, overnight. inhibition, % at 20 µM. 1.7% of 360,000 active;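 active = inhibition of at least 50% at 20 µM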
CF NFkB block – inhibitors of PAF-induced NF-kB signaling, primary screen, cell-based, GFP fluorescence, uHTS. KKLEB NF-kB-GFP reporter, GFP fluorescence overnight. inhibition, % at 5 µM. 0.86% of 360,000 active;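 active = at least 50% inhibition at 5 µM, scaled per plate between neutral and stimulator controls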;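 note: PAF is a Pseudomonas aeruginosa culture filtrate used as stimulus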
KKLEB cytotox – cytotoxicity in KKLEB CF airway cells, primary screen, cytotoxicity control for CF NF-kB inhibitor project, cell-based, uHTS, fluorescence assay plates; KKLEB CF airway cells viability, ATPlite luminescence, overnight; active compounds read low; cells stimulated with P. aeruginosa culture filtrate; 0.36% of 360,000 active; activity change (cytotoxicity), % at 5 µM; AID 602141, 2011;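 active = corrected activity change at or below -50% at 5 µM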
A number is an active result; . = inactive; ? = inconclusive; / = no result shown. Sampled rows, rich in hits. Any-hit rate of the full collection: about 2.9%.

SMILES	TRPM1 prom inh	LMP1 NFkB inh	Shn3 3UTR inh	Peg3 promoter	CF NFkB block	KKLEB cytotox
CC(C)C[C@H]1CN([C@@H](CC(C)C)CN2CCC[C@@H]2CN2C(=S)NC[C@@H]2Cc2ccc(O)cc2)C(=S)N1CCc1ccccc1	/	/	.	.	.	.
C=C1C(=O)[C@]23C[C@H]1CCC2[C@]1(C)CCC[C@@](C)(C(=O)O)C1C[C@@H]3O (some centres undefined)	/	/	89	99	93	-83
CCN(CC)c1ccc(N=C2C=CC(=O)C=C2NC(C)=O)cc1	/	/	.	.	.	.
CC1(C)SC(C)(C)N(C=O)C1C(=O)O (centres undefined)	.	.	.	.	.	.
CC(NC(=O)C1CCN(CCOc2ccc(Cl)cc2)CC1)c1cccc2ccccc12 (centres undefined)	/	/	.	69.3	.	.
COc1ccc(Sc2ccc(-c3nc4cnccn4c3NC3CCCCC3)cc2OC)cc1	.	.	.	63	.	.
CCCc1nc2c(C)cc(Br)cn2c1Cc1cccc(F)c1	/	/	.	.	.	.
C=CCn1cc(-c2ccc(Cl)cc2)cc(C#N)c1=O	.	.	.	.	.	.
Cc1ccc(Cc2nc(-c3ccccn3)no2)cc1	.	.	.	.	.	.
O=C(NCCc1csc(-c2cccnc2)n1)c1cccc2ccccc12	.	88.9	.	.	.	.
O=C(CCCc1nc2ccccc2s1)Nc1nccs1	.	.	.	.	.	.
CCOC(=O)c1c(NC(=O)C(=O)N/N=C/c2ccccc2O)sc2c1CCCCC2	?	.	94	.	.	.
Cc1cc(C)n(-c2nc(Nc3ccccc3C(F)(F)F)nc(-n3nc(C)cc3C)n2)n1	.	.	97	86	.	.
Cc1cccc2c1-c1sc(C(=O)NCCCN3CCC(C)CC3)cc1CO2	.	.	.	74.7	.	.
Cc1ccc(-c2nn(-c3cc(N4CCNCC4)ccc3[N+](=O)[O-])c(=O)c3ccccc23)cc1	.	.	.	102.2	.	.
COc1cccc(/C=N/Nc2ccc([N+](=O)[O-])cn2)c1O	.	51.8	.	59.4	100.5	-91.2
O=C1CC(=Nc2ccc([N+](=O)[O-])cc2)NN1c1c(Cl)cc(Cl)cc1Cl	/	.	.	.	.	.
O=c1c2ccccc2nc(-c2ccco2)n1Cc1ccccc1	.	.	.	.	.	.
CCOC(=O)c1c(NC(=O)CSc2ncccn2)sc2c1CC(C)(C)NC2(C)C	.	.	.	.	.	.
CCn1c(=O)cc(SCC(=O)Nc2ccc(C)cn2)c2ccccc21	.	.	.	83	.	.
CCCCNc1nc2c(c(=O)[nH]c(=O)n2C)n1CCCc1ccccc1	/	.	.	.	.	.
COc1cccc(/C=N/Nc2nc(Nc3ccc([N+](=O)[O-])cc3)nc(N3CCCC3)n2)c1O	.	.	88.7	62.2	97.1	.
O=S(=O)(Nc1ccc(O)c2ccccc12)c1ccc(F)cc1	.	.	.	.	84	.
O=C(O)c1ccccc1C(=O)N1CCN(Cc2ccc3c(c2)OCO3)CC1	.	/	.	.	.	.
CN(CC1COc2ccccc2O1)C(=O)c1cccc(S(=O)(=O)N2CCCC2)c1 (centres undefined)	.	.	.	.	.	.
SMILES	TRPM1 prom inh	LMP1 NFkB inh	Shn3 3UTR inh	Peg3 promoter	CF NFkB block	KKLEB cytotox
CN(C)CCNC(=O)c1cccc2ccc(-c3ccc(-c4ccccc4)cc3)nc12	70.5	.	.	93.4	.	.
CCCn1c(C)cc(C(=O)CN2C(=O)c3ccccc3C2=O)c1C	.	.	.	.	.	.
Cc1ccc(-c2nc3cccnc3o2)cc1NC(=O)COc1ccc(Cl)cc1C	.	.	.	.	60	.
Cc1ccc(C(=O)COC(=O)c2ccncc2)cc1[N+](=O)[O-]	.	.	.	.	.	.
CN(C(=O)c1ccc(NC(=O)Cc2cccc(NC(=O)C3CCCN(C(=O)C4CC4)C3)c2)cc1)C1CC1 (centres undefined)	.	.	.	.	.	.
COc1ccc([N+](=O)[O-])cc1NC(=O)C(C)c1ccccc1 (centres undefined)	.	.	.	.	.	.
Oc1c(CN2CCOCC2)cc(COCc2ccccc2)c2cccnc12	85	76	90	.	.	.
CC(C)NC(=O)c1ccc2c(c1)nnn2C	.	.	.	.	.	.
COc1cccc(NC(=O)Nc2nc(-c3ccc(OC)c(OC)c3)cs2)c1	80	52	.	105	109	-100
CC(C)CC(N)c1csc(Nc2ncccn2)n1 (centres undefined)	/	/	.	.	.	.
COc1cc(OC)c2c(-c3ccccc3)cc(=O)oc2c1C(CCN1CCCC1)c1ccc2c(c1)OCO2 (centres undefined)	.	.	.	91	.	.
O=C(c1ccccc1Br)N1CCN(Cc2ccc3c(c2)OCO3)CC1	.	43	.	.	.	.
Cc1ccccc1Oc1ccc2c(c1)[C@@H]1C[C@H](N(C)C(=O)c3ccco3)[C@H]([C@H](C)O)C(=O)N1CC2	/	.	.	.	.	.
COc1ccc2c(c1)C(=O)C1(CC2)OC1c1cccnc1 (centres undefined)	/	.	.	.	.	.
CCc1nc2ccc(C(=O)Nc3cccc(OCC(=O)N(C)C)c3)cn2c1N(C)C(=O)c1cccc(OC)c1	/	/	.	.	.	.
OCCCNc1cc(-c2ccnc(Nc3cccc(Cl)c3)n2)ccn1	?	89	90	103	86	.
CC(=O)Nc1ccc(NC(=O)COC(=O)Cc2c[nH]c3ccccc23)cc1	.	.	.	.	.	.
Cn1c(=O)n(CCc2ccccc2)c(=O)c2c1nc1n2CCCN1CCc1ccccc1	.	.	.	69	.	.
Cc1cccc(/C=C2\CCC(=C3SCCCS3)C2=O)c1	.	48	.	.	.	-64
O=C(c1cc(C2CC2)nc2ccc(Br)cc12)N1N=C(C(F)F)CC1(O)C(F)F (centres undefined)	.	.	.	60	.	.
Cc1cc(C)c(C)c(S(=O)(=O)ON2C(=O)c3ccccc3C2=O)c1C	.	.	.	89	69	-53
COc1cccc(O)c1CN1CCC(C(=O)Nc2ccc(-c3cccc(C)c3)cc2)CC1	.	.	.	105.6	.	.
CCNC(=O)/C=C1\NC(C)(C)Cc2c1ccc1ccccc21	.	.	.	.	.	.
